Source: PubChem BioAssay (several laboratories)
aDG glyco up: alpha-DG glycosylation activation; Pro5-aDG cells, alpha-DG glycosylation AlphaScreen (IIH6); 0% Pro5, 100% B10-LARGE cell signal; activation, % at 10 µM; hit rate 0.22% among 360,000; AID 624168;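 active = activation of at least 8% versus controls, or a plate z-score of at least 8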;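 also: Pro5 are CHO cells carrying HIG-tagged alpha-DG that lacks glycosylation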
ADAM10 inh: ADAM10 inhibition, QFRET primary screen; O14672; recombinant ADAM10, EDANS/DABCYL FRET peptide cleavage, 3 h; inhibition, % at 7 µM; hit rate 0.62% among 370,000;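 active = inhibition above a per-campaign cutoff equal to the mean of compounds falling between control-based bounds plus 3 SD, cut at about 20% in these data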
NR3A LBD binder: modulators (binders) of human NR3A ligand-binding domain; AID 1259313; Tm shift relative to glycine control, % at 25 µM; hit rate 2.5% among 340,000; NR3A LBD differential scanning fluorimetry, Tm shift; 0% = protein alone, 100% = glycine-bound protein;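 active = melting temperature shift of at least 10% of the positive control shift, at one fixed dose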
FAS TE block: inhibitors of human fatty acid synthase thioesterase domain. recombinant FAS-TE, OMFH fluorogenic substrate, fluorescence endpoint. inhibition, % at 15 µM. hit rate 0.67% among 360,000;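 active = compounds whose normalised, plate-corrected inhibition of enzyme fluorescence in the single-dose primary screen is 50% or more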
ADAM17 inh: ADAM17 inhibition, QFRET primary screen; hit rate 0.83% among 370,000; inhibition, % at 6.95 µM; P78536; recombinant ADAM17, EDANS/DABCYL FRET peptide cleavage;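 active = inhibition above the mean of compounds lying between control limits plus 3 SD, set per campaign, cut at about 8.5% in these data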
Target sequence (P78536 215-824 limits assumed): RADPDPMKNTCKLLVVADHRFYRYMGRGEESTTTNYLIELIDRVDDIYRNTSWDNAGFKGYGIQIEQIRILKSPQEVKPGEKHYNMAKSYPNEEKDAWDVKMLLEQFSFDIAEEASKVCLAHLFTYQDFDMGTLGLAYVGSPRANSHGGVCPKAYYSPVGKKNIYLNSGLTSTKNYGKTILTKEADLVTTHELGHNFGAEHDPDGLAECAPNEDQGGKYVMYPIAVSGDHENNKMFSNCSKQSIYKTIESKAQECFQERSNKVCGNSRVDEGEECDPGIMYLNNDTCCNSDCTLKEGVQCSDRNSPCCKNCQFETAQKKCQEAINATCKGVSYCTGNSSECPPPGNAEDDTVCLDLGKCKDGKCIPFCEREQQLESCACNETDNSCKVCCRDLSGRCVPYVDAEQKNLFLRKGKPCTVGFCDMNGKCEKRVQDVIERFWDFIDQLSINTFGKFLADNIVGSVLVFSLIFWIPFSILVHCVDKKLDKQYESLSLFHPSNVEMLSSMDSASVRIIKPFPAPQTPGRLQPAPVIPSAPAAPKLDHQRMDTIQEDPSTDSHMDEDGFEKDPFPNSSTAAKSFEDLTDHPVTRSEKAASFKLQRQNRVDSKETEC
ADAM10 confirm: confirmation of inhibitors of human ADAM10 | shares compounds with ADAM10 inh | ADAM10 QFRET peptide cleavage, EDANS fluorescence | inhibition, % at 6.95 µM | hit rate 1% among 2,100 | AID 743208;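 active = inhibition above about 20% chosen separately for each screening run, limit read from the data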
ADAM17 counter: ADAM17 inhibition, counter-screen for ADAM10 exosite hits; inhibition, % at 6.95 µM; ADAM17 QFRET peptide cleavage, EDANS fluorescence; hit rate 0.5% among 2,100; shares compounds with ADAM10 inh;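 active = mean triplicate inhibition above the solvent-only control wells' mean plus 3 SD, cut at about 12% in these data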
ADAM10 counter: inhibits human ADAM10 in ADAM17 exosite counter-screen | shares compounds with ADAM17 inh | recombinant ADAM10, EDANS/DABCYL FRET peptide cleavage, 3 h | inhibition, % at 6.95 µM | hit rate 47% among 2,900 | AID 743256;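 active = mean inhibition over the triplicate runs exceeds the activity threshold set in the earlier primary screen, cut at about 20% in these data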
ADAM17 confirm: confirmation of inhibitors of human ADAM17. recombinant ADAM17, EDANS/DABCYL QFRET peptide cleavage. shares compounds with ADAM17 inh. inhibition, % at 6.95 µM. hit rate 65% among 2,900. AID 743257;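 active = mean inhibition across replicates above the hit cutoff set in the primary screen, cut at about 8.5% in these data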
Numbers stand for hits; i = inactive; nt = no result given. A selection: hits, their analogues and other compounds. The true share with any hit is near 4%.

SMILES	aDG glyco up	ADAM10 inh	NR3A LBD binder	FAS TE block	ADAM17 inh	ADAM10 confirm	ADAM17 counter	ADAM10 counter	ADAM17 confirm
CN(C)c1ccnc2c[cH-]cc12.[Fe].c1ccc(-[c-]2[c-](-c3ccccc3)[c-](-c3ccccc3)[c-](-c3ccccc3)[c-]2-c2ccccc2)cc1 (stereo not given)	i	i	i	i	i	nt	nt	nt	nt
COc1ccc(C(=O)Nc2nc(-c3cccs3)cs2)cc1	i	21	16	i	10	i	i	i	i
COCCNC(=O)c1ccccc1NC(=O)c1ccccc1N(C)S(C)(=O)=O	i	i	i	i	i	nt	nt	nt	nt
O=C(CN(Cc1cccs1)S(=O)(=O)c1ccc(S(=O)(=O)NC2CCCCC2)cc1)Nc1ccccc1	i	36	13	i	17	i	i	50	25
CCN(CC1CCCN(CCc2cccc(F)c2)C1)C(=O)c1cc(C)oc1C (stereo not given)	i	i	i	i	i	nt	nt	nt	nt
CSc1cccc(NC(=O)CCCOc2ccccc2)c1	i	i	i	i	i	nt	nt	nt	nt
COc1ccc(OC)c(-c2csc(NC(=O)COC(=O)C3(C)CC3(Cl)Cl)n2)c1 (stereo not given)	i	39.0	i	i	17.7	i	i	i	12.2
Nc1nc(-c2ccc(Br)cc2)cs1	i	i	i	i	i	nt	nt	nt	nt
COC(=O)c1cn(-c2ccc(F)cc2)c(=O)c2ccccc12	i	i	i	i	i	nt	nt	nt	nt
CC(=O)c1cccc(-c2ccnc3c2CC(C(=O)Nc2ccc(Cl)cc2)O3)c1 (stereo not given)	i	24	nt	i	8.7	i	i	i	i
COC(=O)c1ccccc1NC(=S)NC(C)=O	i	i	i	i	i	nt	nt	nt	nt
CC(=O)Nc1cccc(-c2ccnc3c2CC(C)(C(=O)Nc2cccc(Oc4ccccc4)c2)O3)c1 (stereo not given)	i	25.3	nt	i	9.6	i	i	20.4	14.9
C=CCC[C@H](Cc1ccc(F)cc1)C(=O)OC[C@@H](Cc1c[nH]c2ccccc12)NC(=O)[C@@H](CC=C)CC(=O)N[C@@H](CO)Cc1ccccc1	i	22.5	15.9	i	11.3	i	i	i	i
O=C(COc1ccc(Cl)cc1)Nc1nc(-c2cccs2)cs1	i	23	i	i	9.7	i	i	i	i
COc1ccc(N=C2S/C(=C\c3ccc(N4CCOCC4)o3)C(=O)N2CCc2c[nH]c3ccccc23)cc1	i	nt	nt	i	nt	nt	nt	nt	nt
CSCC[C@H](NC(=O)NCc1ccc(F)cc1)C(=O)O	i	i	i	i	i	nt	nt	nt	nt
COc1ccc(C(=O)Nc2ccncc2)cc1S(=O)(=O)N1CCOCC1	i	i	i	i	i	nt	nt	nt	nt
CC(C)CCNC(=O)NC(=O)COC(=O)C1=COCCO1	i	i	i	i	i	nt	nt	nt	nt
COc1ccc(-n2c(SCC(=O)NNC(=S)Nc3ccccc3)nc3ccccc3c2=O)cc1	nt	26	nt	nt	12	i	i	i	8.6
O=C(OCC(=O)N1CCCC1=O)C1CCN(S(=O)(=O)c2ccc(Cl)c(C(F)(F)F)c2)CC1	i	i	i	i	i	nt	nt	nt	nt
CCN(CC)C(=O)c1cccc(-c2ccc(OC)cc2)c1	i	i	i	i	i	nt	nt	nt	nt
COc1ccc(OC)c(-c2csc(NC(=O)CSc3ccccc3)n2)c1	i	19.9	i	i	10.2	i	i	24.6	10.9
Cc1cc(N2CCN(C(=O)OC(C)(C)C)C[C@@H]2C)ccc1Br	nt	i	nt	nt	i	nt	nt	nt	nt
C=CC[C@H](CC(=O)N(CCO)Cc1ccccc1)C(=O)N[C@@H](COC(=O)[C@@H](CC=C)CC(=O)OC(C)(C)C)Cc1c[nH]c2ccccc12	i	37.1	i	i	21.4	i	i	28.7	15.4
O=C(c1ccc(COc2ccc(Cl)cc2)o1)N1N=C(C(F)F)CC1(O)C(F)F (stereo not given)	i	34	i	i	13	i	i	i	i
